Source: PubChem BioAssay (NCI)
The panel holds about 83,000 compounds, 20% with a hit somewhere; the sample as a whole holds those more often.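 Testing used 96-well plates and a 48-hour single-concentration exposure. Example: -40 means 40% of the starting cells died.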 Active and inactive are the calls of the source. The calls were made as follows: active = growth percent below 10; inactive = the rest.

Assays:
Experiment in all cases: NCI-60 one-dose screen, 48 h (100 = growth as untreated, 0 = no growth, -100 = all killed)
Conditions in all cases: 10 µM unless noted
SNB-75 CNS = system: SNB-75 CNS
SNB-19 CNS = system: SNB-19 CNS
PC-3 prostate = system: PC-3 prostate
SK-MEL-5 melanoma = system: SK-MEL-5 melanoma
UACC-62 melanoma = system: UACC-62 melanoma
LOX IMVI melanoma = system: LOX IMVI melanoma
SK-MEL-28 melanoma = system: SK-MEL-28 melanoma
SK-MEL-2 melanoma = system: SK-MEL-2 melanoma
SN12C renal = system: SN12C renal
UO-31 renal = system: UO-31 renal
TK-10 renal = system: TK-10 renal
ACHN renal = system: ACHN renal
CAKI-1 renal = system: CAKI-1 renal
A498 renal = system: A498 renal
CCRF-CEM leukemia = system: CCRF-CEM leukemia
MOLT-4 leukemia = system: MOLT-4 leukemia
SR leukemia = system: SR leukemia
U251 CNS = system: U251 CNS
EKVX NSCLC = system: EKVX NSCLC

Measured: growth

CCOC(=O)c1c(NC(=O)C2CCCCC2C(=O)O)sc2c1CCCC2 (configuration not stated)
inactive: SNB-75 CNS 97.3% | SNB-19 CNS 99.8% | PC-3 prostate 101% | SK-MEL-5 melanoma 95.1% | UACC-62 melanoma 103% | LOX IMVI melanoma 90% | SK-MEL-28 melanoma 110% | SK-MEL-2 melanoma 107% | SN12C renal 104% | UO-31 renal 81.4% | TK-10 renal 113% | ACHN renal 98.2% | CAKI-1 renal 92.7% | A498 renal 109% | CCRF-CEM leukemia 99.6% | MOLT-4 leukemia 105% | SR leukemia 111%

O[C@@H]1Cc2ccc3ccccc3c2N[C@H](c2ccoc2)C1
inactive: SNB-75 CNS 95.5% | SNB-19 CNS 102% | U251 CNS 100% | SK-MEL-5 melanoma 92.8% | UACC-62 melanoma 101% | LOX IMVI melanoma 92.7% | SK-MEL-28 melanoma 125% | EKVX NSCLC 95.9% | SN12C renal 103% | UO-31 renal 82.3% | TK-10 renal 106% | ACHN renal 103% | CAKI-1 renal 96.6% | A498 renal 84.4% | CCRF-CEM leukemia 81.3% | MOLT-4 leukemia 88.2% | SR leukemia 93.3%

C[N+]1(CCC[N+]2(C)C[C@@H]3[C@H](C2)[C@@H]2C=C[C@H]3C2)CCOCC1 (some centres not stated)
inactive: SNB-75 CNS 103% | SNB-19 CNS 107% | U251 CNS 109% | SK-MEL-5 melanoma 106% | UACC-62 melanoma 97.7% | LOX IMVI melanoma 96% | SK-MEL-28 melanoma 109% | EKVX NSCLC 118% | SN12C renal 101% | UO-31 renal 73.9% | TK-10 renal 113% | ACHN renal 90.9% | CAKI-1 renal 101% | A498 renal 103% | CCRF-CEM leukemia 110% | MOLT-4 leukemia 108% | SR leukemia 110%

COc1ccc(OC)c2c1[nH]c(=O)c1c3ccccc3cn21
inactive: A498 renal 51.1%
active: SNB-75 CNS -77.2% | SNB-19 CNS -48.4% | U251 CNS -97% | SK-MEL-5 melanoma -98.8% | UACC-62 melanoma -100% | LOX IMVI melanoma -84.8% | SK-MEL-28 melanoma -83.8% | SK-MEL-2 melanoma -56.8% | EKVX NSCLC -43.4% | SN12C renal -92.9% | UO-31 renal -81.4% | TK-10 renal -83.4% | ACHN renal -84.6% | CCRF-CEM leukemia -48.7% | MOLT-4 leukemia -15.7% | SR leukemia -6.08%

NCCCc1nnc(CCC(=O)c2nc3ccccc3[nH]2)o1
inactive: SNB-75 CNS 90.8% | SNB-19 CNS 102% | U251 CNS 102% | SK-MEL-5 melanoma 108% | UACC-62 melanoma 90.2% | LOX IMVI melanoma 90.9% | SK-MEL-28 melanoma 105% | EKVX NSCLC 117% | SN12C renal 92.3% | UO-31 renal 91.8% | TK-10 renal 102% | ACHN renal 97.1% | CAKI-1 renal 103% | A498 renal 97.4% | CCRF-CEM leukemia 90.9% | MOLT-4 leukemia 98.2% | SR leukemia 84.5%

COc1ccc(/C=N\Nc2ccc([N+](=O)[O-])cn2)cc1OC
active: SNB-75 CNS -0.426% | U251 CNS -18.5% | UO-31 renal -11.9% | TK-10 renal -63.4% | ACHN renal -3.48% | A498 renal -26.2%
inactive: SNB-19 CNS 39.7% | SK-MEL-5 melanoma 85.5% | UACC-62 melanoma 81.7% | LOX IMVI melanoma 68.7% | SK-MEL-28 melanoma 79.5% | EKVX NSCLC 63.6% | SN12C renal 26.2% | CAKI-1 renal 43.1% | CCRF-CEM leukemia 124% | MOLT-4 leukemia 101% | SR leukemia 52.9%

Oc1ccccc1C=Nc1ccccc1N=Cc1ccccc1O.[Cu+2]
active: MOLT-4 leukemia 3.28%
inactive: SNB-75 CNS 47.9% | SNB-19 CNS 91.7% | U251 CNS 61.8% | SK-MEL-5 melanoma 24.1% | UACC-62 melanoma 43.9% | LOX IMVI melanoma 47.6% | SK-MEL-28 melanoma 85.1% | EKVX NSCLC 67.1% | SN12C renal 60.3% | UO-31 renal 24% | TK-10 renal 84.1% | ACHN renal 57.3% | CAKI-1 renal 68.6% | A498 renal 92.8% | CCRF-CEM leukemia 27.9% | SR leukemia 66.3%

Clc1ncn[nH]1
inactive: SNB-75 CNS 83.6% | SNB-19 CNS 102% | U251 CNS 98.2% | PC-3 prostate 101% | SK-MEL-5 melanoma 111% | UACC-62 melanoma 99.7% | LOX IMVI melanoma 102% | SK-MEL-28 melanoma 103% | SK-MEL-2 melanoma 99.4% | SN12C renal 103% | UO-31 renal 89.9% | TK-10 renal 93.8% | ACHN renal 98.3% | CAKI-1 renal 92.5% | A498 renal 106% | CCRF-CEM leukemia 103% | MOLT-4 leukemia 105% | SR leukemia 94%

CC(NC(=O)C(C)Oc1ccc(Cl)cc1Cl)C(=O)O (configuration not stated)
inactive: SNB-19 CNS 96.2% | U251 CNS 105% | PC-3 prostate 102% | SK-MEL-5 melanoma 101% | UACC-62 melanoma 91.7% | SK-MEL-28 melanoma 113% | SK-MEL-2 melanoma 97.4% | EKVX NSCLC 95.8% | SN12C renal 73.3% | UO-31 renal 78.1% | TK-10 renal 125% | ACHN renal 109% | CAKI-1 renal 101% | A498 renal 113% | MOLT-4 leukemia 139% | SR leukemia 137%
active: CCRF-CEM leukemia -9.97%

CC(=O)c1nc2ccccc2n1CCn1cc(CC(N)C(=O)O)c2ccccc21 (configuration not stated)
inactive: SNB-75 CNS 74.7% | SNB-19 CNS 92.6% | U251 CNS 102% | SK-MEL-5 melanoma 96.1% | UACC-62 melanoma 79.5% | LOX IMVI melanoma 89.4% | SK-MEL-28 melanoma 109% | EKVX NSCLC 82.4% | SN12C renal 93.7% | UO-31 renal 69.4% | TK-10 renal 102% | ACHN renal 96.9% | CAKI-1 renal 95.9% | A498 renal 116% | CCRF-CEM leukemia 82.9% | MOLT-4 leukemia 83.9% | SR leukemia 90.7%

COc1cccc2c1O/C(=C\c1c([N+](=O)[O-])ncn1C)C2=O
active: PC-3 prostate -29.8% | CCRF-CEM leukemia -7.36%
inactive: SNB-75 CNS 101% | SNB-19 CNS 106% | U251 CNS 97.4% | SK-MEL-5 melanoma 102% | UACC-62 melanoma 109% | LOX IMVI melanoma 85.2% | SK-MEL-28 melanoma 106% | SK-MEL-2 melanoma 97.6% | SN12C renal 104% | UO-31 renal 78.7% | TK-10 renal 109% | ACHN renal 89% | CAKI-1 renal 92.8% | A498 renal 100% | MOLT-4 leukemia 85.3% | SR leukemia 62.8%

c1csc([C@@H]2C[C@@H]3Cc4ccc5ccccc5c4N2O3)c1
inactive: SNB-75 CNS 87.1% | SNB-19 CNS 97.5% | U251 CNS 96.8% | SK-MEL-5 melanoma 101% | UACC-62 melanoma 79.7% | LOX IMVI melanoma 98.9% | SK-MEL-28 melanoma 103% | EKVX NSCLC 78.8% | SN12C renal 94.3% | UO-31 renal 70.2% | TK-10 renal 88.7% | ACHN renal 107% | CAKI-1 renal 82.2% | A498 renal 79.8% | CCRF-CEM leukemia 75.8% | MOLT-4 leukemia 78.3%

COC(=O)CCC1=C(C)C(C)=N/C1=C\c1[nH]c(-c2ccc[nH]2)cc1OC
inactive: SNB-19 CNS 35% | SK-MEL-28 melanoma 10.7% | SN12C renal 13.9% | TK-10 renal 16% | CAKI-1 renal 11.6%
active: SNB-75 CNS -34.9% | U251 CNS -22.9% | SK-MEL-5 melanoma -91.5% | UACC-62 melanoma -67.4% | LOX IMVI melanoma -55.5% | UO-31 renal -67% | ACHN renal -7.31% | A498 renal 4.29% | CCRF-CEM leukemia -22.7% | SR leukemia -31.4%

COc1ccc(-c2cc(Cc3cccs3)c(=O)n(Cn3cncn3)n2)cc1
inactive: SNB-75 CNS 106% | SNB-19 CNS 91.8% | SK-MEL-5 melanoma 92.9% | UACC-62 melanoma 86.2% | LOX IMVI melanoma 98% | SK-MEL-28 melanoma 108% | EKVX NSCLC 103% | SN12C renal 93.1% | TK-10 renal 113% | ACHN renal 97.6% | CAKI-1 renal 98.3% | A498 renal 83.5% | CCRF-CEM leukemia 102% | MOLT-4 leukemia 93% | SR leukemia 84%

O=C1NCC(Nc2ccc(Br)cc2Cl)C(=O)N1 (configuration not stated)
inactive: SNB-75 CNS 91% | SNB-19 CNS 102% | U251 CNS 123% | SK-MEL-5 melanoma 104% | UACC-62 melanoma 101% | LOX IMVI melanoma 105% | SK-MEL-28 melanoma 110% | EKVX NSCLC 90.7% | SN12C renal 102% | UO-31 renal 67.7% | TK-10 renal 110% | ACHN renal 96.2% | CAKI-1 renal 91.8% | A498 renal 117% | CCRF-CEM leukemia 116% | MOLT-4 leukemia 109% | SR leukemia 101%

O=C(CCc1nnc(Cn2ccnc2)o1)c1nc2ccccc2[nH]1
inactive: SNB-75 CNS 97.9% | SNB-19 CNS 108% | U251 CNS 110% | SK-MEL-5 melanoma 104% | UACC-62 melanoma 91% | LOX IMVI melanoma 90.4% | SK-MEL-28 melanoma 116% | EKVX NSCLC 99.2% | SN12C renal 98.5% | UO-31 renal 92% | TK-10 renal 110% | ACHN renal 107% | CAKI-1 renal 110% | A498 renal 101% | CCRF-CEM leukemia 101% | MOLT-4 leukemia 92.8% | SR leukemia 87.7%

CCCOc1ccc2c(c1)CC[C@@H]1[C@@H]2CC[C@@]2(C)[C@H]1CC[C@]2(C)O
inactive: SNB-75 CNS 73.4% | SNB-19 CNS 94.3% | U251 CNS 72% | SK-MEL-5 melanoma 92.7% | UACC-62 melanoma 95.8% | LOX IMVI melanoma 65% | SK-MEL-28 melanoma 85.3% | EKVX NSCLC 80% | SN12C renal 82.7% | UO-31 renal 69.9% | TK-10 renal 69.3% | ACHN renal 93.9% | CAKI-1 renal 62.3% | A498 renal 114% | CCRF-CEM leukemia 72.8% | MOLT-4 leukemia 75.9% | SR leukemia 73%

C=C(C)[C@@H]1C[C@H](O)Cc2cc(Cl)cc(Cl)c2N1
inactive: SNB-75 CNS 87.4% | SNB-19 CNS 103% | U251 CNS 94.7% | SK-MEL-5 melanoma 102% | UACC-62 melanoma 95% | LOX IMVI melanoma 92.3% | SK-MEL-28 melanoma 114% | EKVX NSCLC 84.3% | SN12C renal 96.9% | TK-10 renal 98.7% | ACHN renal 95.9% | CAKI-1 renal 91.6% | A498 renal 87.2% | CCRF-CEM leukemia 103% | MOLT-4 leukemia 88.3% | SR leukemia 108%
